Results filed as inconclusive are left out. The source made the active and inactive calls. The call rests on the fitted dose curve; in most records, active means well fitted inhibition curve with a large enough effect; inconclusive means small, poorly fitted or top-dose-only effect; inactive means no such curve, though single readings can be large or run the other way.
Experiment: Acumen qHTS Assay for Inhibitors of the mTORC1 Signaling Pathway in MEF (Tsc2-/-, p53-/-) Cells: Hit Validation;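 further: phospho-rpS6 Ser235/236 immunofluorescence normalized to propidium iodide cell count; nearly all actives have a fitted effect of over 65% in size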;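 on activity change, negative = inhibition: cells exposed to compound for 24 hours; plate controls were DMSO for no effect and 7.5 nM rapamycin control for full effect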
Conditions: Acumen imaging; activity change, negative = inhibition: at 37.3 µM (top of the series)
Potency means the concentration at half of the fitted maximal effect.

SMILES | activity change, negative = inhibition [%] | Potency
CCCS(=O)(=O)c1c(S(=O)(=O)CCC)c2cc(C(C)(C)C)ccn2c1C(=O)c1ccc(OC)c(OC)c1 | -5.67 | 
CCOc1ccccc1NC(=O)Cn1c(=O)n(CCC(=O)NCc2ccc3c(c2)OCO3)c(=O)c2ccccc21 | -23.6 | 
Cc1ccc(-n2ncc(C(=O)NCCCN3CCc4ccccc4C3)c2C2CCN(C(=O)OC(C)(C)C)CC2)c(C)c1 | -11.4 | 
CCS(=O)(=O)c1ncc(Cl)c(C(=O)Nc2ccc(S(=O)(=O)N(C)c3ccccc3)cc2)n1 |  | 1.47 µM (active)
CCS(=O)(=O)c1oc(-c2ccc(F)cc2)nc1S(=O)(=O)c1ccc(Br)cc1 |  | 4.14 µM (active)
CC1=C(C(=O)OC2CCCC2)C(c2ccccc2Cl)CC(=O)N1 (stereo not drawn) | -10.6 | 
CCC1CCc2nc3sc(C(=O)Nc4cccc(F)c4)c(N)c3cc2C1 (stereo not drawn) |  | 5.21 µM (active)
CCc1nn(CC(=O)NCc2ccccc2Cl)c(=O)c2cccn12 | 3.65 | 
Cc1cccc(-c2nc3c(cnn3-c3ccccc3)c(=O)n2-c2ccc(Br)cc2)c1 | -37.3 | 
CCC(C)S(=O)(=O)c1oc(-c2ccc(F)cc2)nc1S(=O)(=O)c1ccc(F)cc1 (stereo not drawn) |  | 1.31 µM (active)
CCOc1cc(-c2nnc(SCC(=O)NCc3ccccc3)nc2-c2ccc(OC)c(OCC)c2)ccc1OC |  | 2.07 µM (active)
COc1ccc(C(=O)c2sc(Nc3ccccc3)nc2N)cc1 | -4.73 | 
CCS(=O)(=O)c1ncc(Cl)c(C(=O)Nc2ccccc2)n1 |  | 1.31 µM (active)
CC1CCN(S(=O)(=O)c2ccc(C(=O)Nc3sc4c(c3C(N)=O)CC(C)(C)NC4(C)C)cc2)CC1 | -107 | 
C=CCc1c(C)nc2nc(SCC(=O)Nc3ccc(C)c(C)c3)nn2c1C | -88.7 | 
COc1ccc(OC)c(Nc2c3c(nc4ccccc24)CCC3)c1 |  | 3.29 µM (active)
COc1ccccc1N1CCN(C(=O)c2cnc(N3CCCCC3)c3ccccc23)CC1 |  | 0.927 µM (active)
CC1=C(C(=O)Nc2ccc(C)cc2C)C(c2cc(Br)ccc2F)n2ncc(C(=O)Nc3ccc(C)cc3)c2N1 (stereo not drawn) |  | 9.27 µM (active)
COc1cc2c(cc1OC)n(CC(=O)c1ccc(F)cc1)c(=O)n1nc(CCn3nc(C)cc3C)nc21 | -5.74 | 

SMILES | activity change, negative = inhibition [%] | Potency
COc1ccc(-c2cc(C(F)(F)F)nc(S(C)(=O)=O)n2)cc1 | -88.8 | 
Cc1ccc(C)c(CN2C(=O)C(=O)c3ccccc32)c1 |  | 1.47 µM (active)
Cc1ccc(C(=O)CC2(O)C(=O)N(Cc3ccccc3)c3ccccc32)c(C)c1 (stereo not drawn) | -24 | 
CCC1CN(C(=O)NCc2ccc(F)cc2)c2cc(C)ccc2O1 (stereo not drawn) | 0.784 | 
COc1ccc2c(c1)CCc1c(C(=O)Nc3c(C)nn(Cc4ccc(Cl)cc4)c3C)noc1-2 | -75.9 | 
Cc1nn(C(C)C(=O)NC2CCCCC2)c(=O)c2c1sc1ccccc12 (stereo not drawn) | -2.94 | 
Cc1cc(C)c(NC(=O)Cn2c(=O)n(Cc3ccc(C(=O)NCc4ccc5c(c4)OCO5)cc3)c(=O)c3ccccc32)c(C)c1 |  | 5.85 µM (active)
CCOC(=O)c1ccc(NC(=O)c2nc(S(=O)(=O)Cc3ccccc3)ncc2Cl)cc1 |  | 4.65 µM (active)
COC(=O)c1ccccc1NC(=O)CSc1n[nH]c(CC(C)C)n1 | 5.05 | 
CCN1CCOC(=O)C1CC(=O)Nc1cc(C)ccc1OC (stereo not drawn) |  | 10.4 µM (active)
Cc1cccc(C(=O)Nc2c(C(=O)NCc3ccc(Cl)cc3)sc3nc(C)cc(C)c23)c1 | -92.4 | 
O=C(CN1C(=O)C(c2ccc(F)cc2)=NC12CCCCCC2)Nc1ccccc1Cl | 12.4 | 
CCCOCc1cc(CN2CCN(c3ccccc3OC)CC2)c(O)c2ncccc12 | -93.6 | 
CCCCN(CC)CCNC(=O)C1CCN(c2nnc(C)c3c(C)n(-c4ccc(C)cc4)nc23)CC1 | -14.5 | 
CCOc1ccc(CC(=O)NC2CC(=O)N(c3ccc4c(c3)OCCO4)C2)cc1 (stereo not drawn) | -2.04 | 
Cc1ccc(NC(=O)Nc2cccs2)c(C)c1 | -40.4 | 
Cc1cccc(NC(=O)c2c(N)sc3c2CCC(C)C3)c1 (stereo not drawn) | 15.3 | 
Cc1ccc(-c2nnc(Nc3ccc(O)cc3)c3ccccc23)cc1S(=O)(=O)N1CCCCC1 | -11.6 | 
CCCC1=Nc2cc(C(=O)NCc3ccccc3)ccc2Sc2ccccc21 |  | 4.14 µM (active)
